According to the supplement of paper PMC10849652:
Of roughly 8,800 targets only a part is listed; those with a hit were picked by preference. About 0.5% of all pairs of compound and target were hits.

How the values were obtained:
Test in all cases: log2 fold change, soluble protein after heating vs DMSO (PISA); higher = thermal stabilisation; K562 lysate, 10 uM; active = over 0.2 and 3.5 SD of the protein, either way, in both replicates (recomputed)
[1] = compound: C1=CC=C(C=C1)[C@H](COC2=CC3=C(C=C2)NC(=O)N3)NC(=O)C4=CC=CN(C4=O)CC5=CC(=C(C=C5)F)F
Summary of the method: (§1)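 Thermal stability, expressed as log-two fold change relative to solvent controls, is given from duplicates. Crude K562 extract in PBS pH 7.4 with 1 mM MgCl2, at 1 mg/mL protein, was treated with 10 μM compound for 30 min and heated in aliquots for 3 min across 48°C-58°C. After pooling, adjustment to 0.5% NP-40 at 4°C and centrifugation at 21,000xg for 90 min, supernatant protein was measured by TMTpro 16plex LC-MS/MS with channel sums equalised.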

[2] = compound: CC1=C(SC2=C1C(=N[C@H](C3=NN=C(N32)C)CC(=O)N)C4=CC=C(C=C4)Cl)C
Summary of the method: as §1

[3] = compound: CC1=C2C(=CC=C1)N=C(N(C2=O)C3=CC=CC=C3C)CN4C=NC5=C(N=CN=C54)N
Summary of the method: as §1

[4] = compound: Cc1sc2c(c1C)C(c1ccc(Cl)cc1)=N[C@@H](CC(=O)OC(C)(C)C)c1nnc(C)n1-2
Summary of the method: as §1

[5] = compound: c1ccc([C@@H]2C[C@H]2NC2CCNCC2)cc1
Summary of the method: as §1

Measured: log2 fold change

BCR (UniProt P11274)
Sequence of UniProt P11274 (P11274 whole entry, looked up): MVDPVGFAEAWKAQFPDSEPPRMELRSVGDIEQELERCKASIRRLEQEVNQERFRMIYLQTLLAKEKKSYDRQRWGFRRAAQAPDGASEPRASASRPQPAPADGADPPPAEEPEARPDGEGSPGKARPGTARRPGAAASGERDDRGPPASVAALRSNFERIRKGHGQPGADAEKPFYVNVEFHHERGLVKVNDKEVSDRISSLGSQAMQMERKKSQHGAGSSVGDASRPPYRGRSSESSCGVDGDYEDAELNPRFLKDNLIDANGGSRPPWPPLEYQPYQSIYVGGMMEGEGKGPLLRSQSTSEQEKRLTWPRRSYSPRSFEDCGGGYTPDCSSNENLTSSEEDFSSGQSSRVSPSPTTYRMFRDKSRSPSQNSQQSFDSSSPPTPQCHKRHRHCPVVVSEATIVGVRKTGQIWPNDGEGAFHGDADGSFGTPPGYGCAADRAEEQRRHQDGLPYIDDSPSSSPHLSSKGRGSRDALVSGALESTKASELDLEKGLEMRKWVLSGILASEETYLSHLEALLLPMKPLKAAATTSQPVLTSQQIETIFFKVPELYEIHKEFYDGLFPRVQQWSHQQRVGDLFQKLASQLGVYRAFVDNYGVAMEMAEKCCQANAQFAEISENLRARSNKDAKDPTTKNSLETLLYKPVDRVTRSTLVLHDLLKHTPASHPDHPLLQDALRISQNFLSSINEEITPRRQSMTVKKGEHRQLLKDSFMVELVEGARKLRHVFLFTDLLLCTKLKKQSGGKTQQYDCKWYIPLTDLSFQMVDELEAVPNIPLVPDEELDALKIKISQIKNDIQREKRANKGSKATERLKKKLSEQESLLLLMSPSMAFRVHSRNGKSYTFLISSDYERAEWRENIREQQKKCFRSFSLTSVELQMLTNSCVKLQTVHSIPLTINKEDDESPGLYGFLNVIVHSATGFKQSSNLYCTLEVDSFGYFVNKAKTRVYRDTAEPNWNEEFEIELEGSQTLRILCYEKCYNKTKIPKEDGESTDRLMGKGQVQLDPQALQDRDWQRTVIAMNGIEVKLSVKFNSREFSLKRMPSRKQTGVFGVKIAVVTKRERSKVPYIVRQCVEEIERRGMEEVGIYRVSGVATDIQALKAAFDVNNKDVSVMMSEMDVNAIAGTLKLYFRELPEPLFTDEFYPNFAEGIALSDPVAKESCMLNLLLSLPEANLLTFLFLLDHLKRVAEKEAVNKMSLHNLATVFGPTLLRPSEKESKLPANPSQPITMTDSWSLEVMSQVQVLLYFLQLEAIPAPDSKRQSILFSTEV
inactive: [1] -0.03 | [2] 0.005 | [3] -0.014 | [4] 0.007 | [5] 0.027

AVEN (UniProt Q9NQS1)
Sequence of UniProt Q9NQS1 (Q9NQS1 whole entry, looked up): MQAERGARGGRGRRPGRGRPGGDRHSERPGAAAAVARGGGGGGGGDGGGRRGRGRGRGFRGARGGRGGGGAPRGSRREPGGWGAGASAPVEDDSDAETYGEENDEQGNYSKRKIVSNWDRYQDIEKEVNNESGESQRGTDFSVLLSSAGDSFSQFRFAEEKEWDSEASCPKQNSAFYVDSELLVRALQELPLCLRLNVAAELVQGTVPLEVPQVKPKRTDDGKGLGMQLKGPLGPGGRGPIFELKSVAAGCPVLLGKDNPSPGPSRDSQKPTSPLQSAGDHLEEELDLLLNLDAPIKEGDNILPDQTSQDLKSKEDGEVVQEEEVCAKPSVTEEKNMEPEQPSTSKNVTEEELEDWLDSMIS
inactive: [1] 0.205 | [2] 0.025 | [3] 0.003 | [4] 0.013 | [5] -0.058

CASP3 (UniProt P42574)
Sequence of UniProt P42574 (P42574 whole entry, looked up): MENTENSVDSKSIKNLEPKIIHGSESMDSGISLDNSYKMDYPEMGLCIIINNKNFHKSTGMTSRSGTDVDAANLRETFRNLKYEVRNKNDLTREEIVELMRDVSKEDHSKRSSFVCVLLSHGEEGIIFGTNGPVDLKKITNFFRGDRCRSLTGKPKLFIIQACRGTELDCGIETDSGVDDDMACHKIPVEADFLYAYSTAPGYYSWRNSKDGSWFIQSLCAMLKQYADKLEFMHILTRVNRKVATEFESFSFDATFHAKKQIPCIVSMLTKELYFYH
inactive: [1] 0.051 | [2] -0.011 | [3] 0.039 | [4] 0.051 | [5] 0.103

C19orf54 (UniProt Q5BKX5)
inactive: [1] 0.04 | [2] 0.102 | [3] -0.007 | [4] 0.033 | [5] 0.043

AURKAIP1 (UniProt Q9NWT8)
inactive: [1] 0.05 | [2] 0.032 | [3] -0.014 | [4] 0.024 | [5] 0.034

CDKN1C (UniProt P49918)
Sequence of UniProt P49918 (P49918 whole entry, looked up): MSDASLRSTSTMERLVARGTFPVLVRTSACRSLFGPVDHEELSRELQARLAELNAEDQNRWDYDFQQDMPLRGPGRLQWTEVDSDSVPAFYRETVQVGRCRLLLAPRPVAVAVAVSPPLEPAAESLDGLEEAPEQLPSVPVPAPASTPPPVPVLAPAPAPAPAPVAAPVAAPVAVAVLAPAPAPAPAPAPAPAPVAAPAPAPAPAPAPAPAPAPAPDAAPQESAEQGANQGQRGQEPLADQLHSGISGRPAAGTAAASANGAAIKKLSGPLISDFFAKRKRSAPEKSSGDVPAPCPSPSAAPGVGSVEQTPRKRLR
inactive: [1] 0.035 | [2] -0.012 | [3] 0.185 | [4] 0.094 | [5] 0.025

BRAF (UniProt P15056)
Sequence of UniProt P15056 (P15056 whole entry, looked up): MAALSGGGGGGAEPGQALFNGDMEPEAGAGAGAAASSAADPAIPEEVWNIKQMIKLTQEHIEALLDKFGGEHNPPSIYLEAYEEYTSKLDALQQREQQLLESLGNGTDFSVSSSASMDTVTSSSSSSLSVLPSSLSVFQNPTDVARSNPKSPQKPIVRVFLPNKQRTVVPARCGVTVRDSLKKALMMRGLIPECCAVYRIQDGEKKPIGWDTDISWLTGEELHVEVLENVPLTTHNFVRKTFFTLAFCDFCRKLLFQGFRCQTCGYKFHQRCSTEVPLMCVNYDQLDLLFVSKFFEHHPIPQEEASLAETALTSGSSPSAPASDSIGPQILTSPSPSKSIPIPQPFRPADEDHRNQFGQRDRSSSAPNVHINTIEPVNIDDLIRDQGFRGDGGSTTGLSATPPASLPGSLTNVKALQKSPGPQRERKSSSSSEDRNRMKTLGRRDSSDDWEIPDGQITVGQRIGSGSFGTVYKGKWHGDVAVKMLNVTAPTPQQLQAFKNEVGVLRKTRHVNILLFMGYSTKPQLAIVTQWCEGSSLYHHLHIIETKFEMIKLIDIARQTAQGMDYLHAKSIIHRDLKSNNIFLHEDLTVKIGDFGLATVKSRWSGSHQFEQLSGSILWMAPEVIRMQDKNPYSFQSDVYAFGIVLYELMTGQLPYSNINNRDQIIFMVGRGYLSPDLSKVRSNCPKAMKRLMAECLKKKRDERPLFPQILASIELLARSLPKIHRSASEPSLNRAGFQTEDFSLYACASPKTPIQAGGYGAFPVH
inactive: [1] -0.024 | [2] -0.051 | [3] 0.012 | [4] -0.017 | [5] -0.06

CDC16 (UniProt Q13042)
inactive: [1] -0.038 | [2] 0.027 | [3] 0.025 | [4] 0.03 | [5] 0.021

ATXN2 (UniProt F8WB05)
inactive: [1] -0.17 | [2] 0.212 | [3] 0.146 | [4] 0.004 | [5] 0.022

BCKDK (UniProt O14874)
inactive: [1] -0.036 | [2] -0.007 | [3] -0.037 | [4] 0.016 | [5] 0.012

CDK17 isoform 2 (UniProt Q00537)
Sequence of UniProt Q00537 (Q00537 whole entry, looked up): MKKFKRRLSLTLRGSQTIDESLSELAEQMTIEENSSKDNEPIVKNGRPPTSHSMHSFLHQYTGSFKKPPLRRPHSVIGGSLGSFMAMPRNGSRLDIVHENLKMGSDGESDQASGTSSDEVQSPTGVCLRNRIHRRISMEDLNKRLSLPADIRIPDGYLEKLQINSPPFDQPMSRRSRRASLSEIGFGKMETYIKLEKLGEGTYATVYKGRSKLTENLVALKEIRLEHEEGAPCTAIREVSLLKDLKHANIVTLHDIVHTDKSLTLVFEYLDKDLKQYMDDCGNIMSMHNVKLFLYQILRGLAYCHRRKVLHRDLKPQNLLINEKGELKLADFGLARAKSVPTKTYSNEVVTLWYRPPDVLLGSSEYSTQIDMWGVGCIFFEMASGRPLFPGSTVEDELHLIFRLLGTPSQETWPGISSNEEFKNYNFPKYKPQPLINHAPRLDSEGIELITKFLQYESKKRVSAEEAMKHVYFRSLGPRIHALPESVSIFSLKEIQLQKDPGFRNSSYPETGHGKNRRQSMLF
inactive: [1] 0.072 | [2] 0.099 | [3] 0.109 | [4] 0.072 | [5] -0.146

CEP152 (UniProt O94986)
inactive: [1] 0.024 | [2] -0.236 | [3] 0.01 | [4] 0.008 | [5] -0.028

ATP9B (UniProt O43861)
inactive: [1] 0.109 | [2] -0.028 | [3] 0.015 | [4] -0.019 | [5] -0.079

CEP128 (UniProt Q6ZU80)
inactive: [1] -0.38 | [2] 0.338 | [3] -0.023 | [4] -0.125 | [5] -0.507

ATXN2 (UniProt Q99700)
Sequence of UniProt Q99700 (Q99700 whole entry, looked up): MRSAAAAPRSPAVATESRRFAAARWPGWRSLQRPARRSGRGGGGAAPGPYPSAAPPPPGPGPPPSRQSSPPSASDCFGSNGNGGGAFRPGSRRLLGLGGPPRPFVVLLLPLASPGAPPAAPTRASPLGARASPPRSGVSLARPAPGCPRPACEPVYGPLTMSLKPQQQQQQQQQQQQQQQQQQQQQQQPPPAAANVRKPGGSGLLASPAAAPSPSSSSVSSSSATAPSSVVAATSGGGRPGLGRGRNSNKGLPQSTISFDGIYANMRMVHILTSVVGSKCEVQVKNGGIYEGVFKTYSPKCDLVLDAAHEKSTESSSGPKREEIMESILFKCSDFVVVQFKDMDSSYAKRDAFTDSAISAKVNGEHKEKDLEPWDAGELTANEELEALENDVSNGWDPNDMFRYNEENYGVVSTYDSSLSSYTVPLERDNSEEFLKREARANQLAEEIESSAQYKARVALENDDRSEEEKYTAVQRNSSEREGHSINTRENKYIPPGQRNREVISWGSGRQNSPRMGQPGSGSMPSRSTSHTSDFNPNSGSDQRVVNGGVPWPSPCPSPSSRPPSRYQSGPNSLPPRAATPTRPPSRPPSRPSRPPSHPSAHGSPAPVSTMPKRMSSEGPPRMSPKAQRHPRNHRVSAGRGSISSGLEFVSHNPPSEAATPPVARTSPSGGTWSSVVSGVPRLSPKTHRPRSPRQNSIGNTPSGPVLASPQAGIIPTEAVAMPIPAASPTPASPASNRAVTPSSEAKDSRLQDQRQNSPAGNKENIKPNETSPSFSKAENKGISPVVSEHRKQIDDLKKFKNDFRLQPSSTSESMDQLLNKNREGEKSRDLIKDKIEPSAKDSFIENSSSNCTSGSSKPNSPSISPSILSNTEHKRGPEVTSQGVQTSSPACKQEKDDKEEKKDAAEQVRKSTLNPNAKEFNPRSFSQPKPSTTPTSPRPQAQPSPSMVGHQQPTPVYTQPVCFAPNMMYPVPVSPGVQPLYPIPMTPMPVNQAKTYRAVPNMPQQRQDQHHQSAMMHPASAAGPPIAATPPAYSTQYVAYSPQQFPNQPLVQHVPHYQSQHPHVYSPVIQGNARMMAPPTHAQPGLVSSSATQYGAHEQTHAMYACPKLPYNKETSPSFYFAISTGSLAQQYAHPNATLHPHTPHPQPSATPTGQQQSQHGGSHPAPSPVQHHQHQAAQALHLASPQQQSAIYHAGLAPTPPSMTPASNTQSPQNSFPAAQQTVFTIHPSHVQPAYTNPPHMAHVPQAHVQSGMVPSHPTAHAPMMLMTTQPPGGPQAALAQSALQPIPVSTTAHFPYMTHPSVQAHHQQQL
inactive: [1] 0.013 | [2] 0.016 | [3] 0.075 | [4] -0.02 | [5] -0.021

ATP5PF isoform 2 (UniProt P18859)
Sequence of UniProt P18859 (P18859 whole entry, looked up): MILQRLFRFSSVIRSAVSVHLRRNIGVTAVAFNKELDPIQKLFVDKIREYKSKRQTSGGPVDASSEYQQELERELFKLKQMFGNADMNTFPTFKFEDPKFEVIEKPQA
inactive: [1] 0.085 | [2] -0.086 | [3] -0.05 | [4] 0.075 | [5] 0.228

CBX5 (UniProt P45973)
inactive: [1] 0.04 | [2] -0.002 | [3] -0.038 | [4] 0.031 | [5] -0.135

BOLA2 (UniProt Q9H3K6)
Sequence of UniProt Q9H3K6 (Q9H3K6 whole entry, looked up): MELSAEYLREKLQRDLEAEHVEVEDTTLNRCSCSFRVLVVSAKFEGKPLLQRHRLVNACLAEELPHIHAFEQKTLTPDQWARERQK
inactive: [1] -0.052 | [2] 0.01 | [3] -0.019 | [4] 0.034 | [5] 0.078

BCAR1 isoform 6 (UniProt P56945)
inactive: [1] 0.01 | [2] 0.013 | [3] -0.045 | [4] -0.043 | [5] 0.107

CD63 (UniProt P08962)
inactive: [1] 0.006 | [2] 0.001 | [3] -0.008 | [4] -0.13 | [5] -0.242

CALB2 (UniProt P22676)
inactive: [1] -0.067 | [2] -0.053 | [3] 0.009 | [4] -0.007 | [5] 0.013

CDK5RAP1 (UniProt Q96SZ6)
inactive: [2] -0.117 | [3] 0.05 | [4] -0.023 | [5] -0.004
active: [1] 0.266

CCNY (UniProt Q8ND76)
inactive: [1] -0.04 | [2] 0.048 | [3] -0.104 | [4] -0.064 | [5] -0.028

ATP2B4 (UniProt P23634)
inactive: [1] -0.021 | [2] 0.036 | [3] 0.059 | [4] 0.029 | [5] -0.081
